Screens from PubChem.
The list is not random: actives were taken first. Their share in the collection is about 1.2%.
TcdB GH inh = blocks C. difficile toxin B glycohydrolase activity. P18177. TcdB glycohydrolase enzymatic assay, plate reader. inhibition, % at 9.99 µM. actives 0.24% (n = 350,000). AID 652162; in the data active means inhibition above about 10%
BH1578 lux ind = quorum light induction in luxS cqsA deficient V. cholerae. V. cholerae BH1578 lux reporter, luminescence, 6 h. activation, % at 18.7 µM. actives 0.16% (n = 350,000). AID 588436; in the data active means activation mostly above about 9.7%, no sharp cut-off
PfHsp40 yeast = compounds rescuing yeast from Plasmodium falciparum HSP40 toxicity; S. cerevisiae expressing PfHsp40, growth rescue, ATP luminescence; growth rescue, % at 12.5 µM; actives 0.68% (n = 340,000); AID 504582; in the data active means growth rescue above about 28%, passing the limit was not always enough;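 further: yeast W303a lacking pdr1 and pdr3 grown in galactose medium; growth measured after three days at 30 °C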
VHR inh abs = inhibitors of human VHR1 phosphatase (DUSP3). P51452. recombinant VHR phosphatase, pNPP absorbance. actives 0.52% (n = 290,000). inhibition, % at 13.3 µM; in the data active means inhibition above about 50%
Y pestis TopoI = blocks Yersinia pestis topoisomerase I activity; Y. pestis Topo-I cleavage product accumulation, plate reader; activity, % at 10 µM; actives 0.064% (n = 360,000); AID 504884; in the data active means activity above about 50%, passing the limit was not always enough
BioA inh = BioA (M. tuberculosis) enzyme inhibition; actives 0.096% (n = 360,000); inhibition, % at 9.99 µM; purified M. tuberculosis BioA enzyme, plate reader; in the data active means inhibition above about 40%
Active calls of the source: *; i = inactive; . = no result shown.

SMILES	TcdB GH inh	BH1578 lux ind	PfHsp40 yeast	VHR inh abs	Y pestis TopoI	BioA inh
O=C1NN=C2CCCCCCC12 (stereo not drawn)	11*	-5	.	.	1	-1
O=C(N/N=C/C=C\c1ccccc1[N+](=O)[O-])c1cc(-c2ccc3ccccc3c2)n[nH]1	-1	0	1	52*	9	-2
Cc1ccc(N2C(=O)CC(NNc3nc4ccccc4s3)C2=O)cc1C (stereo not drawn)	.	0	1	3	8	.
S=c1[nH]c2ccc3ccccc3c2[nH]1	.	1	1	53*	4	.
Cc1ccc2c(CN3CCC(C)CC3)cc(=O)oc2c1C	1	3	0	53*	3	-3
O=C(NC(=S)Nc1ccc(O)cc1)c1cncc(Br)c1	15*	-1	-1	.	0	.
O=P(Nc1ccccc1)(Nc1ccccc1)c1ccccc1	1	i	43*	.	10	.
Cc1ccc(NC(=O)c2cccc(S(=O)(=O)N(C)C3CCCCC3)c2)nc1	-1	-2	50*	.	4	-1
COc1cccc(NC(=O)CCC2CCN(Cc3nccs3)CC2)c1	1	.	-2	52*	-3	2
COc1ccc(CCn2c(C3CCCCC3)nc3c(c(=O)c4ccccc4n3C)c2=O)cc1	0	-1	.	16	34	11
COc1ccc([C@H]2CC(=O)C=C(c3cc(Cl)ccc3C)C2)cc1	1	-1	9	.	42	-2
O=C(NN=Cc1cccc([N+](=O)[O-])c1)c1cc(-c2cccnc2)nc2ccccc12	2	i	0	.	2	8
CC(C)(C)OC(=O)C[C@H]1C/C=C\C[C@H](CC(=O)NCCO)C(=O)N2CCC[C@@H]2COC1=O	0	i	41*	.	-5	-3
COCCC1CCCCN1C(=O)c1cc(COc2cccc(C(C)=O)c2)on1 (stereo not drawn)	-4	0	1	18	8	0
CC12CCC(=O)N1C(C(=O)Oc1cccc(F)c1)CS2 (stereo not drawn)	1	-1	.	.	3	0
CC1(c2ccc(OC(F)F)cc2)NC(=O)N(CC(=O)c2ccc3c(c2)OCO3)C1=O (stereo not drawn)	6	i	0	.	-4	.
CC(=O)OCC(=O)N1N=C(c2ccc3ccccc3c2)CC1c1ccccc1 (stereo not drawn)	0	0	2	8	13	.
Fc1ccc(-c2csc(=S)[nH]2)cc1	19*	0	1	-3	7	.
Cn1c(=O)c(-c2cc(=O)[nH][nH]2)c(O)c2ccccc21	-7	0	47*	10	11	.
C[C@@H]1CCCCO[C@H](CN(C)S(=O)(=O)c2ccc(F)cc2)[C@@H](C)CN([C@H](C)CO)C(=O)c2cc(NS(C)(=O)=O)ccc2O1	-1	.	.	.	.	0
CCCOc1ccc(N2C(=O)CC(N3CCC(O)(c4cccc(C(F)(F)F)c4)CC3)C2=O)cc1 (stereo not drawn)	.	i	28*	23	-5	-2
CN(C)CCCNc1oc(-c2ccccc2)nc1C#N	.	-6	1	25	-5	0
COc1cc(-c2nnc(NC(=O)CCS(=O)(=O)c3ccc(F)cc3)o2)cc(OC)c1OC	1	i	-1	.	0	1
Cc1ccc(C)c(CSc2nnc(CCN)o2)c1	.	0	0	2	-7	3
N#CC1=C(N)Oc2c(c(=O)oc3ccccc23)C1c1ccc(OC(=O)N2CCOCC2)cc1 (stereo not drawn)	0	6	-2	.	28	.
SMILES	TcdB GH inh	BH1578 lux ind	PfHsp40 yeast	VHR inh abs	Y pestis TopoI	BioA inh
COc1cccc(NC(=O)c2cccnc2)c1	.	0	1	15	5	17
Cc1ccc(N/N=C/c2c(O)n(-c3ccccc3)c(=O)[nH]c2=O)cc1	14*	0	2	-16	0	0
CCc1nc(SCc2nc3ccccc3[nH]2)c2oc3ccccc3c2n1	.	i	41*	19	38	9
Cc1cc(=O)oc(C)c1C(=O)NCC(C)C	0	-1	-2	2	-1	-1
CCn1c(O)c(/C=N/N2CCOCC2)c(=O)n(CC)c1=S	-3	i	-2	-4	-2	.
COc1ccc(/C=N/NC(=O)c2cc(-c3ccccc3)nc3ccccc23)c(C(=O)O)c1OC	-2	i	0	1	-11	-1
Cc1ccc(/C=N/Nc2ccnc3cc(Cl)ccc23)c(C)c1	1	i	0	87*	-12	-1
O=C(c1cccc(F)c1)N1CC[C@@H]2[C@H]1c1cc(-c3ccccc3)ccc1N[C@@H]2CO	0	.	.	.	.	.
OC(Cn1cncn1)(c1ccc(F)cc1)c1ccc(Cl)cc1 (stereo not drawn)	0	i	108*	21	-9	1
O=C(/C=C/c1ccc(S(=O)(=O)N2CCOCC2)cc1)NC(=S)Nc1ccc(N2CCOCC2)cc1	0	0	46*	-8	2	1
O=C(O)c1cccc2c1Cc1cc([N+](=O)[O-])ccc1-2	2	i	118*	.	1	0
Cc1nc(NC(=O)CN2CCN(c3ccccc3F)CC2)sc1C(=O)N(C)C	0	-1	0	57*	-2	-1
Cc1ccc2c(c1)/C(=C/c1ccccc1C)C(=O)N2	12*	-1	-2	10	0	-1
CC(C)c1cc(-c2cc(C(=O)NCc3ccccc3)on2)nc(NC2CCCC2)n1	0	0	5	22	23	-2
CCNC(=O)C[C@H]1CC[C@@H]2[C@H](COC[C@@H](O)CN2C(=O)c2ccccn2)O1	.	.	.	.	.	-2
CO[C@H]1CN(C)C(=O)c2ccc(NC(=O)C3CCC3)cc2OC[C@H](C)N(Cc2ccccn2)C[C@H]1C	0	.	.	.	.	1
CCCn1nnnc1SCC(=O)NNC(=O)C1CCCCC1	.	.	.	19	.	.
Cc1cc(C)nc(NS(=O)(=O)c2ccc(N/C=C\C(=O)c3ccc(Cl)cc3)cc2)n1	.	i	0	21	20	-2
CN(C)CCCNC(=O)C[C@H]1CC[C@@H](NS(=O)(=O)c2ccccc2)[C@H](CO)O1	-1	.	.	.	.	2
O=C(Nc1ccccc1)N(CCN1CCOCC1)Cc1cccc(Cl)c1	-2	i	-1	24	73*	.
COC(=O)C1CCN(C(=O)NC2CCCCC2)CC1	-1	1	-1	6	9	0
Cc1ccc(NC(=S)/C(=C(\[O-])c2ccc(Cl)s2)[n+]2cccc(CO)c2)cc1C	0	-2	0	20	22	0
Cc1cc(C)cc(Oc2ncnc3c2ncn3Cc2c(Cl)cccc2Cl)c1	.	i	-1	33	32	0
